Measured values: PubChem BioAssay AID504444 (National Center for Advancing Translational Sciences (NCATS), 2011)
About 7,500 (2.1%) of roughly 360,000 compounds were called active. Entries that show only a call come without a potency. Inconclusive results (about 20%) are left out. Calls follow the shape of the dose curve; as a rule, active = well fitted inhibition curve with a large enough effect; inconclusive = small, poorly fitted or top-dose-only effect, or effect the other way; inactive = flat fitted curve, though single readings scatter. The full list was thinned out, with actives kept by preference.

test: Nrf2 qHTS screen for inhibitors; settings: A549 ARE-Fluc reporter, luciferase luminescence, 18-24 h; series mostly up to 46 µM; also: nearly all actives have a fitted effect of over 60% in size
Method in brief: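 A549 ARE_Fluc cells (5000/well, 5% FBS OPTI-MEM) pre-incubated 2 h, then treated with compounds 18-24 h at 37C/5% CO2 in concentration-response. CellTiter-Fluor viability read first; BugLite luciferase luminescence after 15 min at room temperature gives Nrf2 activity.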
Potency is read from the fitted curve at half-maximal effect.

| Compound | Potency |
| --- | --- |
| Cc1ccc2nc(-c3ccc(O)cc3)c(Nc3ccc4c(c3)OCO4)n2c1 | inactive |
| COc1ccc(NS(=O)(=O)c2ccc(C(=O)Nc3c(C)n(C)n(-c4ccccc4)c3=O)cc2)cc1 | inactive |
| Cc1c(NC(=O)Cc2ccccc2)cccc1-c1nc2cccnc2s1 | inactive |
| COc1cc(/C=N/Nc2nc3ccccc3s2)ccc1O | inactive |
| CCOC(=O)C1CCCN(C(=O)C2CCN(S(=O)(=O)c3ccc(Cl)c(C(F)(F)F)c3)CC2)C1 (configuration not stated) | inactive |
| Cc1cccc(C(CC(=O)NCC2(c3ccccc3)CCCC2)c2ccccc2)c1O (configuration not stated) | 14.6 µM (active) |
| Cc1ccc(C(=O)c2ccc(N3CCN(C)CC3)c([N+](=O)[O-])c2)cc1 | inactive |
| Cc1cc(C(=O)Nc2c(C)nn(Cc3ccccc3)c2C)on1 | inactive |
| COc1ccccc1N1CCN(c2ccc(=O)n(CC(=O)NCc3ccc(OC(C)C)cc3)n2)CC1 | inactive |
| COc1cc(CC(=O)Nc2nc(-c3ccc(F)c(F)c3)cs2)cc(OC)c1OC | 11.6 µM (active) |
| COc1ccc(NS(=O)(=O)c2ccc(Oc3c(C#N)cccc3C#N)cc2)cc1 | 13 µM (active) |
| COc1ccc(C2=NC(c3ccncc3)=Nc3ccc(Br)cc3N2)cc1 | inactive |
| CCc1nn(CC(=O)N2CCN(c3cc(C)ccc3C)CC2)c(=O)c2cc3occc3n12 | inactive |
| O=C(Nc1cc(-c2ccccc2)nn1-c1ccccc1F)c1ccc([N+](=O)[O-])cc1 | 20.6 µM (active) |
| CCN1C(=O)/C(=C\N2CCN(c3cccc(Cl)c3)CC2)SC1=S | inactive |
| COc1ccc(NC(=O)CN2CCCN(Cc3ccccc3)S2(=O)=O)cc1 | inactive |
| COc1ccc(-c2cc(NCc3ccc(F)cc3)n3cnnc3n2)cc1 | inactive |
| CC(=O)Nc1ccc(NC(=O)C2CCCN(S(=O)(=O)c3ccc(Cl)cc3)C2)cc1 (configuration not stated) | inactive |
| NS(=O)(=O)c1ccc(NC(=O)CSc2nnc3c(n2)[nH]c2ccccc23)cc1 | inactive |
| O=C(NNS(=O)(=O)c1ccc(F)cc1)c1ccc([N+](=O)[O-])cc1Cl | inactive |
| COC(=O)CN1C(=O)CSc2ccc(S(=O)(=O)Nc3cc(C)ccc3C)cc21 | inactive |
| CCC(C)N1C(=O)S/C(=C/c2ccc(Sc3nc4ccccc4[nH]3)o2)C1=O (configuration not stated) | 0.731 µM (active) |
| COc1ccccc1C(=O)c1ccccc1C(=O)c1ccccc1 | inactive |
| CCC1CCCCN1Cc1c(O)ccc2c(=O)c(Oc3ccccc3Cl)c(C(F)(F)F)oc12 (configuration not stated) | inactive |
| O=C1CC[C@@H]2CC3(C[C@@H]4CCN1[C@H]24)Nc1cc([N+](=O)[O-])ccc1NC3=NC1CCCCC1 (some centres not stated) | inactive |
| COc1ccc(C(=O)NC(=S)NNC(=O)CCc2ccccc2)cc1 | 7.31 µM (active) |
| CCn1c2ccccc2c2cc(NC(=O)COC(=O)c3cc(S(=O)(=O)N4CCCCC4)ccc3Cl)ccc21 | inactive |
